# From PubChem
# rTrxR1 inhibitor = rat TrxR1 inhibition; recombinant rTrxR1, NADPH fluorescence consumption, selenite substrate; Potency, µM (titrated, usually from 114 µM), for the others: at the highest dose activity change, negative = inhibition, actives largely listed as inhibitors; actives 1% (n = 390,000); O89049; AID 588453; further: nearly all actives have a fitted effect of over 65% in size
# Target sequence (O89049 whole entry, looked up): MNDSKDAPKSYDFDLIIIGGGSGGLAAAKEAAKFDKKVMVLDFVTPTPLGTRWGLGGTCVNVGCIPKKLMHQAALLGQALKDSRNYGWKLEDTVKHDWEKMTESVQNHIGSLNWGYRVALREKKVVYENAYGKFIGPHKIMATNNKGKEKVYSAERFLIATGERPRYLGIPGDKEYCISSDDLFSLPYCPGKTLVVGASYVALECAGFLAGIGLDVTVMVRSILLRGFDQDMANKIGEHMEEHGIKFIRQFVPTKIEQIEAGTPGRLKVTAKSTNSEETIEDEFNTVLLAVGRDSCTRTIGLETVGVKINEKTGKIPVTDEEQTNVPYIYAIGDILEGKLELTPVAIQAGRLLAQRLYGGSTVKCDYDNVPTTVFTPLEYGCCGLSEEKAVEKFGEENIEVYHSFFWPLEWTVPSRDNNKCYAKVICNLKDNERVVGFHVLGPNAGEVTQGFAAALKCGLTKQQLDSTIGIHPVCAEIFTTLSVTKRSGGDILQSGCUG
#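 Rat TrxR1 (90 nM in the dispensed reagent) was pre-reduced with 400 uM NADPH for 5 min at room temperature, then incubated with compound for 15 min. After 400 uM selenite was added, NADPH fluorescence (Ex 340/Em 450 nm) was followed for 8 min.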
# Sfp inh = inhibitors of Bacillus subtilis Sfp phosphopantetheinyl transferase. AID 1490. Potency, µM, for the others: largest response in the series, negative = inhibition, most hits filed as inhibitors. Q9F4F7. actives 3.5% (n = 310,000). Biochemical Sfp PPTase activity, qHTS;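 further: the enzyme is Sfp with the accession as filed and its product quenches rhodamine fluorescence; 0% = enzyme reaction without inhibitor and -100% = no enzyme wells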
#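 Reaction rates are the 30-min fluorescence difference (ex 525, em 598 nm) in wells containing 15 nM Sfp, 5 uM rhodamine-CoA and 12.5 uM BHQ-2-YbbR at pH 7.6 with 10 mM MgCl2.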
# TrxR1 substrate = is turned over as a substrate by rat TrxR1. O89049. purified TrxR1 substrate turnover, NADPH consumption readout. Potency, µM (top dose mostly 114 µM), for inactives: top-dose activity change, negative = substrate turnover. actives 0.01% (n = 390,000); further: nearly all actives have a fitted effect of over 50% in size
#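 Rat TrxR1, dispensed at 90 nM, was prereduced with 400 uM NADPH (final) for 5 min at ~22 deg C, then incubated with compound 15 min before 400 uM selenite. A first-read NADPH fluorescence drop versus no-compound background flagged substrates.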
# VDR inhibitor = blocks the human vitamin D receptor. VDR-SRC2-3 peptide fluorescence polarization, 2 h. Potency, µM, for the others: max response, negative = inhibition, usual class: inhibitors. AID 504847. actives 0.93% (n = 400,000). P11473
#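 Fluorescence polarization assay of small-molecule disruption of VDR binding to coregulator peptide SRC2-3. Compounds and controls pin-transferred, then read after 2 h incubation at ambient room temperature.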
# GCN5L2 inh = blocks human GCN5L2 histone acetyltransferase. GCN5L2 HAT assay, ThioGlo1 CoA-SH fluorescence. Potency, µM (top dose mostly 58.9 µM), for inactives: at the top dose activity change, negative = inhibition, usual class: inhibitors. actives 0.21% (n = 390,000). AID 504327
#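 ThioGlo1-coupled HAT assay: 20nM GCN5L2, 70uM acetyl-CoA, 75uM H3(1-25) peptide, pH 7.5. Fluorescence read at 340/540nm at start and after 20 min at room temperature.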
# GLS inh = glutaminase GLS (human) inhibition | actives 0.21% (n = 410,000) | GLS enzymatic activity, qHTS titration | AID 624170 | Potency, µM (titrated, usually from 45.5 µM), inactives show at the highest dose activity change, negative = inhibition, hits mostly inhibitors | O94925
#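 Glutamate formation by hKGA was monitored fluorometrically using coupled glutamate oxidase, HRP and Amplex Red. Substrate was added as 1 mM L-glutamine solution; incubation was 30 min at RT after an initial read.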
# The depositor's hits bear a star; i = inactive; u = inconclusive; x = no result shown; ! = not confirmed by another sample; [ ] = another dose, or the depositor's remark. Shown are actives, neighbours in structure and some others; about 3.8% of the full set was active somewhere. The call rests on the fitted dose curve; in most records, active means well fitted curve in the direction sought with a large enough effect; inconclusive means small, poorly fitted or top-dose-only effect, or another doubt; inactive means no such curve, though single readings can be large; an effect the other way counts as inactive or inconclusive. Unless noted, on the % scale 0 is the no-effect control and ±100 the full control effect; potency means the concentration at half of the fitted maximal effect.
SMILES,rTrxR1 inhibitor,Sfp inh,TrxR1 substrate,VDR inhibitor,GCN5L2 inh,GLS inh
CC1=C(/C=C/C(C)=C\C=C\C(C)=C\C=C\C=C(C)\C=C\C=C(C)\C=C\C2=C(C)C[C@@H](O)CC2(C)C)C(C)(C)C[C@H](O)C1,x,u,x,40µM*,-12%,-4%
CCCCNC(=O)c1sc2ncnc(N3CCc4ccccc4C3)c2c1C,2.8µM*,4%,25%,u,1%,2%
O=C(CCl)N1N=C(c2ccco2)CC1c1cccs1 (stereo not drawn),2µM*,28µM*,0%,-20%,10%,10%
Cc1ccc(NC(=O)C2(C)CCN2C(=O)Cc2ccc(C(C)(C)C)cc2)cc1C (stereo not drawn),x,x,x,x,x,0%
Cc1ccc(C2C(C#N)=C(N)SC(N)=C2C#N)c(C)c1,2.8µM*,79µM*,-4%,-30%,-12%,3%
CNC(=O)C1(C(F)(F)F)C/C(=C/CCO)CCCO1 (stereo not drawn),10%,15%,-3%,-14%,x,x
Cc1cc(O)c(C(c2ccccc2)N2CCN(C)CC2)c(=O)n1Cc1ccco1 (stereo not drawn),8.9µM*,x,1%[57.1 µM],14%,-4%,0%
COc1cccc(-c2ccc3ncnc(NCCN4CCOCC4)c3c2)c1,x,2%,x,4%,-11%,x
COc1cc(C2=N/C(=C\c3ccccc3)C(=O)O2)cc(OC)c1OC,x,12%,x,u,x,x
Nc1cc(Nc2ccc(Br)cc2)nc(N)n1,29%,u,3%,45µM*,-9%,0%
Cc1cc2ccccc2c(=O)n1CC(=O)NCC(=O)N1CCN(c2ccccc2)CC1,4%,50µM*,7%,11%,18%,32%
COC/C=C/C1=CC2=CC(=O)C(C)(OC(=O)c3cnc4ccccc4n3)C(=O)C2=CN1c1ccc(CO)cc1 (stereo not drawn),x,56µM*!,x,x,u,x
O=C(CSc1ccc(Cl)cc1)NC(=O)NCc1ccco1,58%[57.1 µM],-11%,-10%,u,-12%,-15%
Cc1ccccc1-c1ccc2ncnc(N3CCNCC3)c2c1,x,0%,x,50µM*,-5%,x
CCNc1ccc(Br)cc(C(=O)/C=C/c2ccc(Cl)cc2)c1=O,35µM*,40µM*,-18%,u,-9%,-3%
COc1ccc(S(=O)(=O)N2CCOCC2)cc1NC(=O)COC(=O)CCS(=O)(=O)c1ccc(C)cc1,-23%,x,-8%,-8%,x,-1%
CS(=O)(=O)N(Cc1cccc(CN(C(C(=O)O)c2ccccc2)S(C)(=O)=O)c1)C(C(=O)O)c1ccccc1 (stereo not drawn),50µM*,u,1%,u,-2%,-10%
CCN(CC)C(=O)[C@H]1C[C@H](CC(=O)NCc2ccco2)C(=O)N2CCc3c([nH]c4ccc(Cl)cc34)[C@]12C,-4%,x,-6%,-19%,-2%,31%
CC(C)(C)C1CCC2(CC1)SCC(=O)N2c1ccccc1 (stereo not drawn),11%,10%,9%,-8%,3%,-2%
COC(=O)N1CCN(/[N+]([O-])=N/Oc2ccc([N+](=O)[O-])cc2[N+](=O)[O-])CC1,u,-9%,-8%,u,x,x
O=C1N(Cc2cccc(Cl)c2)C[C@@H]2C[C@@H](c3ccccn3)N3CCC[C@@]123,u,50µM*,5%,-26%,-1%,-12%
COc1ccc(-n2sc3ccc(F)cc3c2=O)cc1,106%,x,-14%,u,2.8µM*,u
COc1ccc(C)cc1NC(=O)C1CCN(S(=O)(=O)c2cc(Br)cc3c2N(C(C)=O)CC3)CC1,-4%,x,-5%,6%,3%,-1%
Oc1cc2c(c(Cl)c1O)CCNC[C@H]2c1ccccc1,x,79µM*,x,x,x,x
C=CCN1CCc2c(cc(O)c(O)c2Cl)C(c2ccccc2)C1 (stereo not drawn),u,u,5%[57.1 µM],5%,-7%,51%
SMILES,rTrxR1 inhibitor,Sfp inh,TrxR1 substrate,VDR inhibitor,GCN5L2 inh,GLS inh
Cc1nn(-c2ccccc2)c(C)c1C(=O)OCC(=O)Nc1cccc(S(N)(=O)=O)c1,20%,x,-3%,12%,-19%,-2%
O=c1[nH]ncc(NCc2ccc(Cl)cc2)c1Cl,9%,25%,3%,-8%,-1%,-2%
C1=Cc2ccccc2/C1=C\c1ccc(/C=C2\C=Cc3ccccc32)cc1,-4%,x,-4%,x,x,x
CCN(CC)CCOC(=O)C1(C2CCCCC2)CCCCC1,-11%[57.1 µM],8%,-2%[57.1 µM],-14%,-6%,16%
Cc1ccc(S(=O)(=O)N2CCCc3cc(NC(=O)c4c(F)cccc4F)ccc32)cc1,26%[57.1 µM],11%,0%[57.1 µM],-14%,u,10%
Cc1ccc(/C=C/C(=O)Nc2cccc3cccnc23)o1,50µM*,-30%,-7%,-26%,-2%,-2%
